Consider 4 compounds from paper PMC11062922 (Nature Chemical Biology, 2023).

Where two headings read alike, the source gives them in different places.

What all share (design): species or system human, MV4-11 + K-562 + COLO205 + SK-N-BE2 + OVCAR-8
Assay [1] deals with ACVR1B. The conditions noted are these: read-out: apparent Kd, n = 1.
Assay [2] concerns ADCK3. As to conditions: read-out: apparent Kd, n = 1.
Assay [3] concerns AKT2. As to conditions: read-out: apparent Kd; compound concentrations: 100 nM and 1000 nM (sheet 'Samples'), CATDS: 0.130692249594417; n = 1.
In assay [4] the test system is PIK3CA. The conditions noted are these: read-out: apparent Kd; compound concentrations: 100 nM and 1000 nM (sheet 'Samples'), CATDS: 0.46102021867548298; n = 1.
Assay [5] has as its system PIM2. As to conditions: read-out: apparent Kd; compound concentrations: 100 nM and 1000 nM (sheet 'Samples'), CATDS: 0.15422664553474699; n = 1.
Assay [6] deals with PRKAG2. The conditions noted are these: read-out: apparent Kd; compound concentrations: 100 nM and 1000 nM (sheet 'Samples'), CATDS: 0.141920033586769; n = 1.
The subject of assay [7] is CSNK1D. As to conditions: read-out: apparent Kd, compound concentrations: 100 nM and 1000 nM (sheet 'Samples'), n = 1.
In assay [8] the test system is NQO1. As to conditions: read-out: apparent Kd; compound concentrations: 100 nM and 1000 nM (sheet 'Samples'), CATDS: 9.3669265888158104E-2; n = 1.
Assay [9] deals with PRKD2. The conditions noted are these: read-out: apparent Kd; compound concentrations: 100 nM and 1000 nM (sheet 'Samples'), CATDS: 9.0452620049035204E-2; n = 1.
Assay [10] has as its system PRKD3. As to conditions: read-out: apparent Kd; compound concentrations: 100 nM and 1000 nM (sheet 'Samples'), CATDS: 9.3266966311560201E-2; n = 1.
The subject of assay [11] is RIPK2. As to conditions: read-out: apparent Kd, n = 1.
Assay [12] relates to TGFBR1. As to conditions: read-out: apparent Kd; compound concentrations: 100 nM and 1000 nM (sheet 'Samples'), CATDS: 0.486387422395817; n = 1.
Assay [13] has as its system TGFBR2. As to conditions: read-out: apparent Kd, n = 1.
Assay [14] deals with DDR1. The conditions noted are these: read-out: apparent Kd, n = 1.
For assay [15], the system named is MAPKAPK2. As to conditions: read-out: apparent Kd, n = 1.
The test system of assay [16] is PKN3. The conditions noted are these: read-out: apparent Kd; compound concentrations:100 nM and 1000 nM (sheet 'Samples'); n = 1.
The subject of assay [17] is SPR. As to conditions: read-out: apparent Kd; compound concentrations:100 nM and 1000 nM (sheet 'Samples'); n = 1.
Assay [18] deals with TESK2. The conditions noted are these: read-out: apparent Kd; compound concentrations:100 nM and 1000 nM (sheet 'Samples'); n = 1.
Assay [19] deals with TTK. The conditions noted are these: read-out: apparent Kd; compound concentrations:100 nM and 1000 nM (sheet 'Samples'); n = 1.
Assay [20] deals with CSNK1A1. As to conditions: read-out: apparent Kd; compound concentrations: 100 nM and 1000 nM (sheet 'Samples'), CATDS: 4.4417171665787201E-2; n = 1.
Assay [21] has as its system CSNK1E. The conditions noted are these: read-out: apparent Kd; compound concentrations: 100 nM and 1000 nM (sheet 'Samples'), CATDS: 7.8439067124282905E-2; n = 1.
Assay [22] relates to DDR2. The conditions noted are these: read-out: apparent Kd; compound concentrations: 100 nM and 1000 nM (sheet 'Samples'), CATDS: 4.1041053531745197E-2; n = 1.
Assay [23] concerns GAK. The conditions noted are these: read-out: apparent Kd; compound concentrations: 100 nM and 1000 nM (sheet 'Samples'), CATDS: 5.7317399451807E-2; n = 1.
Assay [24] concerns MAPK10. The conditions noted are these: read-out: apparent Kd; compound concentrations: 100 nM and 1000 nM (sheet 'Samples'), CATDS: 0.179195319148265; n = 1.
Assay [25] deals with MAPK11. As to conditions: read-out: apparent Kd; compound concentrations: 100 nM and 1000 nM (sheet 'Samples'), CATDS: 5.6945469434317497E-2; n = 1.
Assay [26] concerns MAPK14. The conditions noted are these: read-out: apparent Kd; compound concentrations: 100 nM and 1000 nM (sheet 'Samples'), CATDS: 0.23382543991059199; n = 1.
The test system of assay [27] is MAPK8. The conditions noted are these: read-out: apparent Kd; compound concentrations: 100 nM and 1000 nM (sheet 'Samples'), CATDS: 5.2366017866035799E-2; n = 1.
Assay [28] deals with MAPK9. The conditions noted are these: read-out: apparent Kd; compound concentrations: 100 nM and 1000 nM (sheet 'Samples'), CATDS: 0.113637290114738; n = 1.
The subject of assay [29] is NLK. The conditions noted are these: read-out: apparent Kd; compound concentrations: 100 nM and 1000 nM (sheet 'Samples'), CATDS: 5.1907933882023798E-2; n = 1.
The test system of assay [30] is RIPK3. The conditions noted are these: read-out: apparent Kd; compound concentrations: 100 nM and 1000 nM (sheet 'Samples'), CATDS: 4.0216087331075998E-2; n = 1.
The subject of assay [31] is SIK3. As to conditions: read-out: apparent Kd; compound concentrations: 100 nM and 1000 nM (sheet 'Samples'), CATDS: 4.1962261561680501E-2; n = 1.
Setting [32] is: compound concentrations:100 nM and 1000 nM (sheet 'Samples').

`COc1ccc(-c2ccc3c(NC(=O)C4CC4)n[nH]c3n2)cc1` [SB-711237]: the potency estimated from few doses in assay [1] (compound concentrations: 100 nM and 1000 nM (sheet 'Samples'), CATDS: 0.16866039240373501) was 1.18 µM; in assay [2] (compound concentrations: 100 nM and 1000 nM (sheet 'Samples'), CATDS: 0.14880786658068901), 1.59 µM; in assay [3] it was 2.26 µM; in [4] it was 0.21 µM; in assay [5], 1.45 µM; in assay [6], 1.79 µM.

For the compound `Nc1nc(-c2ccccn2)c(-c2ccc3ncccc3n2)s1` [GW693481X], the potency estimated from few doses in [1] (compound concentrations: 100 nM and 1000 nM (sheet 'Samples'), CATDS: 0.44423819438106199) was 0.0189 µM; in assay [7] (CATDS: 0.10134290714946401), 1.41 µM; in [8] it was 1.85 µM; in assay [9], 2.11 µM; in assay [10], 1.88 µM; in assay [11] (compound concentrations: 100 nM and 1000 nM (sheet 'Samples'), CATDS: 0.125372096454309), 0.727 µM. Moreover, the potency estimated from few doses in assay [12] is 0.016 µM; in [13] (compound concentrations: 100 nM and 1000 nM (sheet 'Samples'), CATDS: 0.106428788110752) it was 1.2 µM.

For the compound `Cl.Cl.Oc1cc(-c2nc(-c3ccccc3)[nH]c2-c2ccncc2)ccc1Cl.Oc1cc(-c2nc(-c3ccccc3)[nH]c2-c2ccncc2)ccc1Cl` [SB-386023-B], the potency estimated from few doses in assay [1] (setting [32]) is 0.968 µM; in assay [2] (setting [32]) it was 0.373 µM; in assay [14] (setting [32]), 1.84 µM; in [15] (setting [32]), 1.7 µM; in assay [16], 1.02 µM; in [11] (setting [32]) it was 0.192 µM. Besides, the potency estimated from few doses is 0.422 µM in [17], 1.47 µM in assay [18], 2.05 µM in [13] (setting [32]) and 1.6 µM in assay [19].

Consider `NC(=O)c1ccc2c(-c3ccnc(NCCCO)n3)c(-c3ccc(F)cc3)nn2c1` [GW581744X], for which the potency estimated from few doses in assay [1] (compound concentrations: 100 nM and 1000 nM (sheet 'Samples'), CATDS: 5.1726105609422098E-2) was 0.678 µM; in assay [20], 1.21 µM; in assay [7] (CATDS: 0.12647868619351901) it was 0.0703 µM; in assay [21], 0.202 µM; in assay [14] (compound concentrations: 100 nM and 1000 nM (sheet 'Samples'), CATDS: 4.5461807893970897E-2) it was 1.1 µM; in assay [22], 1.74 µM. Besides, the potency estimated from few doses in [23] is 0.485 µM; in [24], 0.038 µM; in [25], 0.495 µM; in assay [26], 0.0253 µM; in [27], 0.651 µM; in [28] it was 0.0869 µM. Moreover, the potency estimated from few doses was 0.048 µM in assay [15] (compound concentrations: 100 nM and 1000 nM (sheet 'Samples'), CATDS: 0.15591620581864199); 0.67 µM in assay [29]; 1.94 µM in assay [30]; 1.56 µM in assay [31].
